This passage reports outcome and AC50 results from PubChem BioAssay (EPA / NIEHS).

The structures appear in SMILES notation. Inconclusive results are not listed. Activity calls are given as the source filed them. The calls were made as follows, unless noted: active = hit-call score of the fitted dose curve at least 0.9, where 1 is the maximum; inactive = score below 0.9.

The nature of one assay: CCTE_Harrill_HTTr_Viability_MCF7: CCTE's 6-hour Cell Viability Assessment for the High-Throughput Transcriptomics (HTTr) Platform, in MCF-7 cells cultured in DMEM + 10% fetal bovine serum, Harrill Lab (AID 2284010). In outline: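 Read-out is propidium iodide gain of signal by high-content imaging, reflecting membrane integrity loss. Measurements are taken 6 h after dosing, eight concentrations per chemical, with DMSO serving as baseline for bidirectional curve fitting.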
In the case of `CC(N)=O`, the outcome was inactive.

In the case of `COc1ccc(C(=O)Nc2nc3ccccc3c(NCc3ccccc3)c2C#N)cc1`, the outcome was inactive.

For the molecule `CN(C)C(=O)NC1(c2ccccc2)CCN(CCC[C@]2(c3ccc(Cl)c(Cl)c3)CCCN(C(=O)c3ccccc3)C2)CC1`, the result was inactive.

For the molecule `CC(=O)OCC(COC(C)=O)OC(C)=O`, the result was inactive.

`c1ccc2occc2c1`: the outcome was inactive.

In the case of `Cc1occc(=O)c1O`, the result was inactive.

As to `OCC(CO)n1cnc(-c2ccc(F)cc2)c1-c1ccnc(Oc2ccccc2)n1`, the result was inactive.

For the molecule `Oc1ccccc1O`, the outcome was inactive.

Take `Oc1ccc(O)cc1`: the outcome was inactive.

Consider `O=C(N[C@@H](c1ccccc1)[C@@H]1CCCCN1)c1cccc(C(F)(F)F)c1Cl`, for which the result was inactive.

For `OCC(O)CO`, the outcome was inactive.

On to `CCCCC(CC)COP(=O)(OCC(CC)CCCC)OCC(CC)CCCC` (configuration not stated), for which the outcome was inactive.

For `Cc1cc(Cc2ccc(N)c(C)c2)ccc1N`, the result was inactive.

Take `CCCCCCCC(=O)OC`: the outcome was inactive.

For `O=C(O)CC(O)(CC(=O)O)C(=O)O`, the result was inactive.

For the molecule `CN(C)CCCN1c2ccccc2Sc2ccc(Cl)cc21`, the AC50 is 77.1 µM (active).

Turning to `CC(C)COC(=O)CCCCC(=O)OCC(C)C`, the outcome was inactive.

As to `O=C(O)CN(CC(=O)O)CC(=O)O`, the result was inactive.

For the molecule `CC(C)NCC(O)c1ccc(O)c(O)c1` (configuration not stated), the result was inactive.

Consider `O=C1O[C@H]([C@H](O)CO)C(O)=C1O`, for which the result was inactive.

For the molecule `CC(COCC(C)OC(=O)c1ccccc1)OC(=O)c1ccccc1` (configuration not stated), the outcome was inactive.

Consider `NC(=Nc1ccccc1)Nc1ccccc1`, for which the result was inactive.

On to `CN(C)C(=O)NC1(c2ccccc2)CCN(CC[C@@]2(c3ccc(F)c(F)c3)CN(C(=O)c3ccccc3)CCO2)CC1`, for which the outcome was inactive.

As for `C/C=C/c1ccc(OC)cc1`, the outcome was inactive.

With `CCCCC(CC)COC(=O)CCCCCCCC(=O)OCC(CC)CCCC` (configuration not stated), the outcome was inactive.

Take `COc1ccc(OC(F)(F)F)cc1CN[C@H]1CCCN[C@H]1c1ccccc1`: the result was inactive.

Regarding `CCCCC(CC)CO` (configuration not stated), the outcome was inactive.

`CCCC(=O)O`: the result was inactive.

A further assay is described as follows: CCTE_Harrill_HTTr_Apoptosis_MCF7: CCTE's 6-hour Apoptosis Assessment for the High-Throughput Transcriptomics (HTTr) Platform, in MCF-7 cells cultured in DMEM + 10% fetal bovine serum, Harrill Lab (AID 2284011). The gist of the method: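 MCF-7 cells in DMEM + 10% FBS exposed 6 h to chemicals over an eight-point dilution series. Caspase-3/7 activation imaged by high-content CellEvent Green staining; fitted bidirectionally versus DMSO.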
On to `CC(N)=O`, for which the outcome was inactive.

For `COc1ccc(C(=O)Nc2nc3ccccc3c(NCc3ccccc3)c2C#N)cc1`, the result was inactive.

For the molecule `CN(C)C(=O)NC1(c2ccccc2)CCN(CCC[C@]2(c3ccc(Cl)c(Cl)c3)CCCN(C(=O)c3ccccc3)C2)CC1`, the outcome was inactive.

Consider `CC(=O)OCC(COC(C)=O)OC(C)=O`, for which the result was inactive.

In the case of `c1ccc2occc2c1`, the outcome was inactive.

Regarding `Cc1occc(=O)c1O`, the outcome was inactive.

For the molecule `OCC(CO)n1cnc(-c2ccc(F)cc2)c1-c1ccnc(Oc2ccccc2)n1`, the result was inactive.

`Oc1ccccc1O`: the outcome was inactive.

Take `Oc1ccc(O)cc1`: the result was inactive.

On to `O=C(N[C@@H](c1ccccc1)[C@@H]1CCCCN1)c1cccc(C(F)(F)F)c1Cl`, for which the result was inactive.

With `OCC(O)CO`, the outcome was inactive.

Consider `CCCCC(CC)COP(=O)(OCC(CC)CCCC)OCC(CC)CCCC` (configuration not stated), for which the result was inactive.

For `Cc1cc(Cc2ccc(N)c(C)c2)ccc1N`, the outcome was inactive.

In the case of `CCCCCCCC(=O)OC`, the result was inactive.

Turning to `O=C(O)CC(O)(CC(=O)O)C(=O)O`, the outcome was inactive.

For the molecule `CN(C)CCCN1c2ccccc2Sc2ccc(Cl)cc21`, the concentration at half-maximal activity (AC50) is 50 µM (active).

On to `CC(C)COC(=O)CCCCC(=O)OCC(C)C`, for which the result was inactive.

Take `O=C(O)CN(CC(=O)O)CC(=O)O`: the result was inactive.

On to `CC(C)NCC(O)c1ccc(O)c(O)c1` (configuration not stated), for which the result was inactive.

With `O=C1O[C@H]([C@H](O)CO)C(O)=C1O`, the result was inactive.

For `CC(COCC(C)OC(=O)c1ccccc1)OC(=O)c1ccccc1` (configuration not stated), the result was inactive.

Take `NC(=Nc1ccccc1)Nc1ccccc1`: the result was inactive.

Regarding `CN(C)C(=O)NC1(c2ccccc2)CCN(CC[C@@]2(c3ccc(F)c(F)c3)CN(C(=O)c3ccccc3)CCO2)CC1`, the result was inactive.

Take `C/C=C/c1ccc(OC)cc1`: the outcome was inactive.

Turning to `CCCCC(CC)COC(=O)CCCCCCCC(=O)OCC(CC)CCCC` (configuration not stated), the outcome was inactive.

For the molecule `COc1ccc(OC(F)(F)F)cc1CN[C@H]1CCCN[C@H]1c1ccccc1`, the outcome was inactive.

As to `CCCCC(CC)CO` (configuration not stated), the outcome was inactive.

In the case of `CCCC(=O)O`, the result was inactive.

A short description of the next assay: CCTE_Harrill_HTTr_CellCount_MCF7: CCTE's Cell Proliferation Assessment for the High-Throughput Transcriptomics (HTTr) Platform, Harrill Lab (AID 2284012; active = hit-call score of the fitted dose curve at least 0.9, where 1 is the maximum;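 also: cells exposed to compound for six hours; intended direction is loss of nuclei count meaning fewer cells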). The gist of the method:
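Cell count served as viability reporter: loss of Hoechst-stained nuclei, counted by high content imaging, marks decreased growth or survival. Exposure was 6 h in MCF-7 cells across eight concentrations, with DMSO as baseline.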
With `CC(N)=O`, the call was inactive.

Turning to `c1ccc2occc2c1`, the outcome was inactive.

As for `Oc1ccc(O)cc1`, the outcome was inactive.

On to `O=C(N[C@@H](c1ccccc1)[C@@H]1CCCCN1)c1cccc(C(F)(F)F)c1Cl`, for which the molecule was called inactive.

On to `CN(C)CCCN1c2ccccc2Sc2ccc(Cl)cc21`, for which the molecule was called inactive.

With `CC(C)NCC(O)c1ccc(O)c(O)c1` (configuration not stated), the outcome was inactive.

Regarding `CN(C)C(=O)NC1(c2ccccc2)CCN(CC[C@@]2(c3ccc(F)c(F)c3)CN(C(=O)c3ccccc3)CCO2)CC1`, the call was inactive.

On to `C/C=C/c1ccc(OC)cc1`, for which the outcome was inactive.

Take `CCCC(=O)O`: the call was inactive.

Another assay is described as follows: CCTE_Shafer_MEA_acute_burst_number: CCTE's Neural Acute Assay for Single-Electrode Bursts, Shafer Lab (AID 2284013). The gist of the method:
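Burst totals were derived with adaptive spike detection (8x rms threshold) on filtered signals from rat cortical cultures; change relative to pre-treatment baseline after 40-min compound exposure (0.03-40 uM) was fitted in the negative direction against DMSO.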
Take `CC(N)=O`: the molecule was called inactive.

`CN(C)C(=O)NC1(c2ccccc2)CCN(CCC[C@]2(c3ccc(Cl)c(Cl)c3)CCCN(C(=O)c3ccccc3)C2)CC1`: the molecule was classed as inactive.

For `c1ccc2occc2c1`, the outcome was inactive.

For `OCC(CO)n1cnc(-c2ccc(F)cc2)c1-c1ccnc(Oc2ccccc2)n1`, the molecule was called inactive.

Turning to `Oc1ccc(O)cc1`, the outcome was inactive.

In the case of `O=C(N[C@@H](c1ccccc1)[C@@H]1CCCCN1)c1cccc(C(F)(F)F)c1Cl`, the half-maximal activity concentration (AC50) is 3.29 µM (active).

Regarding `CCCCC(CC)COP(=O)(OCC(CC)CCCC)OCC(CC)CCCC` (configuration not stated), the molecule was classed as inactive.

`Cc1cc(Cc2ccc(N)c(C)c2)ccc1N`: the call was inactive.

`CN(C)CCCN1c2ccccc2Sc2ccc(Cl)cc21`: the result was inactive.

`CC(C)COC(=O)CCCCC(=O)OCC(C)C`: the outcome was inactive.

In the case of `O=C(O)CN(CC(=O)O)CC(=O)O`, the result was inactive.

Turning to `CC(C)NCC(O)c1ccc(O)c(O)c1` (configuration not stated), the molecule was called inactive.

On to `NC(=Nc1ccccc1)Nc1ccccc1`, for which the AC50 is 1.53 µM (active).

For the molecule `CN(C)C(=O)NC1(c2ccccc2)CCN(CC[C@@]2(c3ccc(F)c(F)c3)CN(C(=O)c3ccccc3)CCO2)CC1`, the concentration at half-maximal activity (AC50) was 4.34 µM (active).

As to `C/C=C/c1ccc(OC)cc1`, the molecule was classed as inactive.

Turning to `COc1ccc(OC(F)(F)F)cc1CN[C@H]1CCCN[C@H]1c1ccccc1`, the AC50 was 1.89 µM (active).

As to `CCCC(=O)O`, the outcome was inactive.

The AC50 is the concentration giving half of the maximal activity seen.
